According to PubChem BioAssay (Tox21):
Where “and” joins values, the source holds several entries; their conditions need not be identical. Equal values may be shown once. Results filed as inconclusive are left out. Where a call stands in place of a potency, no number is given. Where a structure was tested more than once in an assay, its records may differ in their call. Calls of active or inactive are those of the source. Unless noted, the call rests on the fitted dose curve.

Assays:
[1] = Nuclear factor erythroid 2-related factor 2/antioxidant responsive element (Nrf2/ARE) small molecule agonists: qHTS cell viability counter screen in human keratinocytes (AID 1919968; active means well fitted curve in the direction sought with a large enough effect in the repeat runs; an effect the other way counts as inactive or inconclusive; further: nearly all actives have a fitted effect of over 55% in size; further: potency means the concentration at half of the fitted maximal effect)
Summary of the method: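 KeratinoSens cells (HaCaT keratinocytes stably carrying an ARE-luciferase reporter) were seeded at 1,500 cells/well and rested 5 h at 37 C/5% CO2. They were then exposed to compounds in DMSO for 23 h. Viability was read by CellTiter-Fluor fluorescence after 1 h.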

[2] = Nuclear factor erythroid 2-related factor 2/antioxidant responsive element (Nrf2/ARE) small molecule agonists: luciferase reporter gene qHTS assay in human keratinocytes (AID 1919969); further: nearly all actives have a fitted effect of over 35% in size; further: potency means the concentration at half of the fitted maximal effect
[3] = target: Gonadotropin-releasing hormone receptor (Homo sapiens) (UniProt P30968); experiment: Human gonadotropin-releasing hormone receptor (GnRHR) small molecule agonists, calcium flux assay in GnRHR-HEK293 cells (AID 1920063); further: nearly all actives have a fitted effect of over 35% in size
Summary of the method: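 HEK293 cells stably expressing human GnRHR were plated 18 h at 37 °C, loaded with calcium dye 1 h at 37 °C, then given compound in agonist mode; fluorescence (Ex/Em 480/540) read kinetically for 3 min at 1 s intervals.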

[4] = target: KiSS-1 receptor (Homo sapiens) (UniProt Q969F8); experiment: Human kisspeptin (KISS1R) small molecule agonists, calcium flux assay in KISS1R-HEK293 cells (AID 1920064; active means well fitted curve in the direction sought with a large enough effect in the repeat runs; an effect the other way counts as inactive or inconclusive)
Summary of the method: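 HEK293 cells stably expressing human KISS1R were plated 18 h at 37 °C, loaded with calcium dye for 1 h at 37 °C, then given compound by pin tool. Fluorescence (Ex/Em 480/540) was read kinetically for 3 min.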

[5] = G protein-coupled receptor (GPCR) small molecule agonists, calcium flux assay: HEK293 wild type cell line counter screen (AID 1920065)
Summary of the method: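 Cells were plated and cultured 18 h at 37 C/5% CO2, then loaded with calcium dye for 1 h at 37 C. Compounds in DMSO were pin-transferred in agonist mode, and fluorescence (Ex/Em 480/540) was read kinetically for 3 min at 1 s intervals.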

[6] = p53 small molecule agonists, cell-based qHTS assay with human liver microsomes (AID 1963577);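 further: p53 response element beta-lactamase reporter cells with liver microsomes plus NADPH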
Summary of the method: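 Steps: plate p53RE-bla cells, incubate 5 h at 37 C; add compound in DMSO; add microsomes (0.5 mg/mL final) and NADPH (0.5 mg/mL final); incubate 16 h at 37 C; add LiveBLAzer, 2 h RT; read fluorescence.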

[7] = p53 small molecule agonists, cell-based qHTS assay with rat liver microsomes (AID 1963578)
Summary of the method: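 Metabolic activation is supplied by rat liver microsomes with NADPH (each 0.5 mg/mL final). p53RE-bla cells incubate with compound 16 h at 37 C; reporter activity is measured by LiveBLAzer fluorescence.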

[8] = p53 small molecule agonists, cell-based qHTS assay with human liver microsomes: qHTS cell viability counter screen (AID 1963579); further: nearly all actives have a fitted effect of over 45% in size; further: potency means the concentration at half of the fitted maximal effect
Summary of the method: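 After the 460/530 nm beta-lactamase read, CellTiter-Glo was added to the same wells and luminescence measured after 30 min at room temperature, giving viability of p53RE-bla cells treated 16 h with compounds plus microsomes and NADPH.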

[9] = p53 small molecule agonists, cell-based qHTS assay with rat liver microsomes: qHTS cell viability counter screen (AID 1963580); further: nearly all actives have a fitted effect of over 45% in size; further: potency means the concentration at half of the fitted maximal effect
Summary of the method: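 p53RE-bla HCT-116 cells (4,000/well) rested 5 h at 37 C, then given Tox21 compounds in DMSO with rat liver microsomes (0.5 mg/mL final) plus NADPH (0.5 mg/mL final) for 16 h at 37 C. Viability read by CellTiter-Glo luminescence after 30 min at room temperature.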

[10] = target: 5-hydroxytryptamine receptor 2A (Homo sapiens) (UniProt P28223); experiment: 5-hydroxytryptamine receptor 2A (HTR2A) small molecule antagonists, cell-based qHTS assay (AID 1963586); further: nearly all actives have a fitted effect of over 45% in size; further: potency means the concentration at half of the fitted maximal effect
Summary of the method: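 Antagonist-mode intracellular calcium assay: DOI (4 nM) added after 5 min compound pre-incubation at room temperature to dye-loaded HTR2A-CHO cells. Fluorescence followed for 3 min, sampled every second.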

[11] = target: Muscarinic acetylcholine receptor M1 (Homo sapiens) (UniProt P11229); experiment: Cholinergic receptor muscarinic 1 (CHRM1) small molecule antagonists, cell-based qHTS assay (AID 1963588); further: nearly all actives have a fitted effect of over 40% in size
Summary of the method: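 CHRM1-CHO calcium-flux assay, antagonist mode. Cells were seeded 18 h, dye-loaded 1 h at 37 C and given compound for 5 min at RT, then acetylcholine was added at 50nM. FDSS fluorescence was read 3 min; 15 concentrations, three runs.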

[12] = target: Muscarinic acetylcholine receptor M1 (Homo sapiens) (UniProt P11229); experiment: Cholinergic receptor muscarinic 1 (CHRM1) small molecule agonists, cell-based qHTS assay (AID 1963589); further: nearly all actives have a fitted effect of over 35% in size
Summary of the method: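 CHO cells stably expressing human CHRM1, seeded 18 h at 37 C/5% CO2, dye-loaded 1 h at 37 C, then given compound in agonist mode; intracellular calcium fluorescence read kinetically at 1 s intervals. Fifteen concentrations, three independent runs.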

[13] = target: Beta-2 adrenergic receptor (Homo sapiens) (UniProt P07550); experiment: Adrenergic beta2 receptor (ADRB2) small molecule antagonists, cell-based qHTS assay (AID 1963592); further: series mostly up to about 92 µM; nearly all actives have a fitted effect of over 50% in size
Summary of the method: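 Cells (CHO, stable ADRB2 overexpression) incubated 18-20hr at 37C; compounds added from DMSO; agonist mix (1nM isoproterenol, 100uM IBMX, 25uM Ro-20-1724) added; 0.5hr RT; d2-cAMP and anti-cAMP-cryptate added; 1hr RT; 665/615 nm read.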

[14] = target: Beta-2 adrenergic receptor (Homo sapiens) (UniProt P07550); experiment: Adrenergic beta2 receptor (ADRB2) small molecule agonists, cell-based qHTS assay (AID 1963593);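 further: CHO cells stably overexpressing human ADRB2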
Summary of the method: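 CHO cells stably over-expressing ADRB2 were plated overnight at 37C, then dosed with compounds plus a stimulation mix containing 100uM IBMX and 25uM Ro-20-1724 for 0.5hr at room temperature. cAMP was measured by HTRF competition, 1hr.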

[15] = target: 5-hydroxytryptamine receptor 2A (Homo sapiens) (UniProt P28223); experiment: 5-hydroxytryptamine receptor 2A (HTR2A) small molecule agonists, cell-based qHTS assay (AID 1963587); further: nearly all actives have a fitted effect of over 30% in size
Summary of the method: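 HTR2A-CHO cells, plated 18 h at 37 C/5% CO2, dye-loaded 1 h at 37 C; compounds in DMSO added by pin tool (agonist mode). Intracellular calcium flux read as kinetic fluorescence on FDSS over 2 min at 1 s intervals.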

[16] = cAMP Responsive Elements (CRE) small molecule agonists, cell-based qHTS assay (AID 1963590)
Summary of the method: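 CRE-bla HEK 293T cells in DMEM with 10% dialyzed FBS, NEAA, pyruvate and 25 mM HEPES were plated 18 h at 37 C/5% CO2, then exposed to compounds in DMSO for 3 h before LiveBLAzer B/G FRET substrate addition.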

[17] = cAMP Responsive Elements (CRE) small molecule antagonists, cell-based qHTS assay (AID 1963591; active means well fitted inhibition curve with a large enough effect in the signal ratio in the repeat runs, not every such curve was filed as active; the % refers to the signal ratio; further: potency means the concentration at half of the fitted maximal effect)
Summary of the method: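 CRE-bla HEK293T cells were plated 18 h at 37 °C/5% CO2, pinned with compound in DMSO, then stimulated with NKH477 at 0.25 uM final for 3 h. LiveBLAzer B/G FRET substrate was added and plates incubated 2 h at room temperature.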

[18] = target: D(2) dopamine receptor (Homo sapiens) (UniProt P14416); experiment: Dopamine D2 receptor (DRD2) small molecule agonists, cell-based qHTS assay (AID 1963594); further: nearly all actives have a fitted effect of over 35% in size
Summary of the method: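 HEK293 cells stably expressing DRD2 were cultured 24 h at 37 C, then given Ro20-1724 (0.1 mM final) and compounds for 10 min at room temperature. NKH477 (200nM) was then added for 30 min. cAMP was read by HTRF.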

[19] = target: D(2) dopamine receptor (Homo sapiens) (UniProt P14416); experiment: Dopamine D2 receptor (DRD2) small molecule antagonists, cell-based qHTS assay (AID 1963595; active means well fitted inhibition curve with a large enough effect in the signal ratio in the repeat runs, with a control signal flat; the % refers to the signal ratio)
Summary of the method: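 Stable D2 receptor HEK293 line, 24 h after seeding. Compound preincubated 10 min, then quinpirole (12 nM) with forskolin analogue NKH477 (200 nM), 30 min, room temperature. Detection by time-resolved FRET of cAMP.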

[20] = p53 small molecule agonists, cell-based qHTS assay: qHTS cell viability counter screen (AID 1963581); further: nearly all actives have a fitted effect of over 45% in size
Summary of the method: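 p53RE-bla HCT-116 cells were exposed to compounds for 16 h at 37 C; after the beta-lactamase FRET read in the same wells, CellTiter-Glo was added and luminescence (intracellular ATP) read after 30 min at room temperature.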

Sequence of Muscarinic acetylcholine receptor M1 (Homo sapiens) (P11229 whole entry, looked up): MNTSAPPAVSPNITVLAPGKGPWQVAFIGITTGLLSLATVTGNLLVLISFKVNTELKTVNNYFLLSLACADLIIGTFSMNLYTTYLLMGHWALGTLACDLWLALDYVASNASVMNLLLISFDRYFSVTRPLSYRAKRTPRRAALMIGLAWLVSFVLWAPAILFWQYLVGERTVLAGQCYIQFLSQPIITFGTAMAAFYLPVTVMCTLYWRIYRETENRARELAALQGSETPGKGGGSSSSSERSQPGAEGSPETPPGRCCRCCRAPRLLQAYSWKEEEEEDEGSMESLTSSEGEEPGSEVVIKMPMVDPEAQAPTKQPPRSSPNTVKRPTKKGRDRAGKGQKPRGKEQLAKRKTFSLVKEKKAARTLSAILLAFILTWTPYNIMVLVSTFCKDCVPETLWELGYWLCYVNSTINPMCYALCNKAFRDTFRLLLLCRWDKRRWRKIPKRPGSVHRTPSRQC
Sequence of 5-hydroxytryptamine receptor 2A (Homo sapiens) (P28223 whole entry, looked up): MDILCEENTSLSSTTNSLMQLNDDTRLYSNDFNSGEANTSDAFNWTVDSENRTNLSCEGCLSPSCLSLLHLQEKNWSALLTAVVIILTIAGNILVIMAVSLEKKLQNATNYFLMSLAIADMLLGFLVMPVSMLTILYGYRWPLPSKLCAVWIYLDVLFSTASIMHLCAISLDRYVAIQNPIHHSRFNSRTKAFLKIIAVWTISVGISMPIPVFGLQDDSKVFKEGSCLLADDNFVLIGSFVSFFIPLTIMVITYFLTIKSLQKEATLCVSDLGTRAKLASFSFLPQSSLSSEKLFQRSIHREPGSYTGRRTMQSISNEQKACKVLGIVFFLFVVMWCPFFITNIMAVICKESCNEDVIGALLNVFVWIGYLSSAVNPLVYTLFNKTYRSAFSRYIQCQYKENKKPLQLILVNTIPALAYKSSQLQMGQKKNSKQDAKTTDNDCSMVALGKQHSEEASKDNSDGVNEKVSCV
Sequence of D(2) dopamine receptor (Homo sapiens) (P14416 whole entry, looked up): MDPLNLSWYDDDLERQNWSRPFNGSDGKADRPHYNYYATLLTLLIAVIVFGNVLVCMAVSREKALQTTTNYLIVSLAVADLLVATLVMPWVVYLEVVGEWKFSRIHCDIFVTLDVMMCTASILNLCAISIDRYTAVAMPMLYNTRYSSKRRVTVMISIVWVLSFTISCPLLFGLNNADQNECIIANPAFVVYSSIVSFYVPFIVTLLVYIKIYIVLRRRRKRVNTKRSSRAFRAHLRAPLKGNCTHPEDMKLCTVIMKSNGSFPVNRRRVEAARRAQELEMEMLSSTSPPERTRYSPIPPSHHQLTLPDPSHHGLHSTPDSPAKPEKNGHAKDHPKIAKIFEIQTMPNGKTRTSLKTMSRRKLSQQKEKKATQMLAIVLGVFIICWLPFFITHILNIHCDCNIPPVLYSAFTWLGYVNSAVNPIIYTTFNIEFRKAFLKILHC
Sequence of Beta-2 adrenergic receptor (Homo sapiens) (P07550 whole entry, looked up): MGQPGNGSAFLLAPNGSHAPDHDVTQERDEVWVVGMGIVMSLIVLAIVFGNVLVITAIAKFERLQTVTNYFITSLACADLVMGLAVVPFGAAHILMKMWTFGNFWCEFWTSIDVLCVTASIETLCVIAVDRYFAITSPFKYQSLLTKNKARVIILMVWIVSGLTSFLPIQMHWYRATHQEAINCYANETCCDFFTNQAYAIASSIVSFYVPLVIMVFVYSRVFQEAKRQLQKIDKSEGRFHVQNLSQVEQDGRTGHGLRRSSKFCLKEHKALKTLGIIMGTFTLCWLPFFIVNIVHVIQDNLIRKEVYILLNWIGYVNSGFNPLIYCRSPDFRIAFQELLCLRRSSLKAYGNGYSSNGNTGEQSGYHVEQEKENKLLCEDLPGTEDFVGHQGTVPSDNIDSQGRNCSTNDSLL
Sequence of Gonadotropin-releasing hormone receptor (Homo sapiens) (P30968 whole entry, looked up): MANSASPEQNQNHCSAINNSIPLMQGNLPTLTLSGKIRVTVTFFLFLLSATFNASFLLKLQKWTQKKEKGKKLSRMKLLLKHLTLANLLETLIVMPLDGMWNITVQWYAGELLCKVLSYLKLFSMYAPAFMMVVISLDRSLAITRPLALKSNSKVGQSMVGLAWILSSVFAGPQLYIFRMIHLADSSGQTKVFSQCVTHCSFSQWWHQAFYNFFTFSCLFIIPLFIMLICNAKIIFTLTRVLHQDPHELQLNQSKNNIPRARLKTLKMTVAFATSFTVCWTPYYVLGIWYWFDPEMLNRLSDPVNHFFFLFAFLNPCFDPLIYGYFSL
Sequence of KiSS-1 receptor (Homo sapiens) (Q969F8 whole entry, looked up): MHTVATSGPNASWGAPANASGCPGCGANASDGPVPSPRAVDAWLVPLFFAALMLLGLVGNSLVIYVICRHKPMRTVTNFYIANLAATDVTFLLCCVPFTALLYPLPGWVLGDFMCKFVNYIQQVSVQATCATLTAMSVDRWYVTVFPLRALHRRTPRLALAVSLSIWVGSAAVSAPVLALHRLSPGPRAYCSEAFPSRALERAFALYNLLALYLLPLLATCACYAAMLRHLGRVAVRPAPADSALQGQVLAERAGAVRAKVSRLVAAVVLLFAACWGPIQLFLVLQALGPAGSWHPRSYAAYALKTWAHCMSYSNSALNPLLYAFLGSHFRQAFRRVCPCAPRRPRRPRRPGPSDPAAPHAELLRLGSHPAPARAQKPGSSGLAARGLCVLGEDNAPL

Compound | Potency [1] | Potency [2] | Potency [3] | Potency [4] | Potency [5] | Potency [6] | Potency [7] | Potency [8] | Potency [9] | Potency [10] | Potency [11] | Potency [12] | Potency [13] | Potency [14] | Potency [15] | Potency [16] | Potency [17] | Potency [18] | Potency [19] | Potency [20]
CCCCCCCCCCCCCC[P+](CCCCCC)(CCCCCC)CCCCCC | 7.73 µM (active) and 19.5 µM (active) and inactive | inactive | inactive | inactive | inactive | inactive | inactive | 14.5 µM (active) and 20.6 µM (active) and inactive | 16.3 µM (active) and 20.6 µM (active) and inactive | inactive | inactive | inactive | inactive | inactive |  |  |  |  |  | 
O=[N+]([O-])c1ccc(Oc2ccc(Cl)cc2Cl)cc1 | inactive | inactive | inactive | inactive | inactive | inactive | inactive | inactive | inactive | inactive | inactive | inactive | inactive | inactive | inactive | inactive | inactive | inactive | inactive | 
CN1C(=O)NC(=O)C(C)(C2=CCCCC2)C1=O (stereo not drawn) | inactive | inactive | inactive | inactive | inactive | inactive | inactive |  | inactive | inactive | inactive |  | inactive | inactive | inactive | inactive | inactive | inactive | inactive | inactive
Oc1ccc(C(c2ccc(O)cc2)(C(F)(F)F)C(F)(F)F)cc1 | 38.4 µM (active) and 54.5 µM (active) | inactive | inactive | inactive | inactive | inactive | inactive |  |  | 37.5 µM (active) | inactive |  |  |  |  |  |  | inactive | inactive | 
ClCc1ccccc1 | inactive | inactive | inactive | inactive | inactive | inactive | inactive |  | inactive | inactive | inactive | inactive | inactive |  | inactive | inactive | inactive | inactive | inactive | inactive
O=C(O)C1C2CCC(O2)C1C(=O)O (stereo not drawn) | inactive | inactive | inactive | inactive | inactive | inactive | inactive |  | inactive | inactive | inactive | inactive | inactive | inactive | inactive | inactive | 27.6 µM (active) and 49.9 µM (active) | inactive | inactive | 
c1ccc(N=Nc2ccccc2)cc1 | inactive | inactive | inactive | inactive | inactive | inactive | inactive |  | inactive | inactive | inactive | inactive | inactive | inactive |  | inactive | inactive |  | inactive | inactive
CCOCN(C(=O)CCl)c1c(C)cccc1CC | inactive | 25.8 µM (active) and 68.6 µM (active) | inactive | inactive | inactive | inactive | inactive | inactive |  | inactive |  | inactive | inactive |  | inactive |  |  | inactive |  | inactive
Oc1ccccc1Cl | inactive | inactive | inactive | inactive | inactive | inactive | inactive |  | inactive | inactive | inactive | inactive | inactive | inactive | inactive | inactive | inactive | inactive | inactive | inactive
C=CC(=O)NC(C)(C)CC(C)=O | inactive | inactive | inactive | inactive | inactive | inactive | inactive |  | inactive | inactive | inactive | inactive | inactive | inactive | inactive | inactive | inactive | inactive | inactive | inactive
CC(O)CN(CC(C)O)CC(C)O (stereo not drawn) | inactive | inactive | inactive | inactive | inactive | inactive | inactive |  | inactive | inactive | inactive | inactive | inactive | inactive | inactive | inactive |  | inactive | inactive | inactive
COc1nc(C)nc(NC(=O)NS(=O)(=O)c2ccccc2Cl)n1 | inactive | inactive | inactive | inactive | inactive | inactive | inactive |  | inactive |  | inactive | inactive | inactive |  | inactive | inactive | inactive | inactive | inactive | inactive
CCCCCCCCCCCCCl | inactive | inactive | inactive | inactive | inactive | inactive | inactive |  | inactive | inactive | inactive | inactive |  | inactive | inactive | inactive |  | inactive | inactive | inactive
CC(C)CCCCCCOC(=O)c1ccccc1C(=O)OCCCCCCC(C)C | inactive | inactive | inactive | inactive | inactive | inactive | inactive |  | inactive | inactive | inactive | inactive | inactive | inactive | inactive | inactive | inactive | inactive |  | inactive
Clc1ccc(C(c2ccccc2Cl)C(Cl)(Cl)Cl)cc1 (stereo not drawn) | 43.5 µM (active) | inactive | inactive | inactive | inactive | inactive | inactive | inactive |  | inactive | inactive | inactive | inactive |  |  |  | inactive | inactive | inactive | inactive
